From PubChem
In the library only some 0.75% were active in any assay of this set; here they are far more common.
BioA inh: inhibitors of Mycobacterium tuberculosis BioA enzyme. inhibition, % at 9.99 µM. purified M. tuberculosis BioA enzyme, plate reader. actives 0.096% (n = 360,000); in the data active = inhibition above about 40%
ugtP null kill: growth inhibition of S. aureus ugtP deletion strain | growth inhibition, % (concentration not given with the values) | AID 1259309 | S. aureus RN4220 ugtP deletion, OD600 growth, 16 h | actives 0.54% (n = 330,000); in the data active = growth inhibition above about 68%
Yp Topo-I inh: Y. pestis Topo-I inhibition via cleavage products. Y. pestis Topo-I cleavage product accumulation, plate reader. activity, % at 10 µM. actives 0.064% (n = 360,000); in the data active = activity above about 50%, passing the limit was not always enough
Mtb hypoxia inh: reduces hypoxia-regulated biosensor signal in M. tuberculosis | M. tuberculosis hypoxia-regulated fluorescent reporter, fluorescence | fluorescence inhibition, % (concentration not given with the values) | actives 0.1% (n = 300,000) | AID 1159583; in the data active = fluorescence inhibition mostly above about 23%, no sharp cut-off; inactive = mostly below about 17%
TcdB GH inh: TcdB glycohydrolase inhibition; P18177; TcdB glycohydrolase enzymatic assay, plate reader; inhibition, % at 9.99 µM; actives 0.24% (n = 350,000); in the data active = inhibition above about 10%
Target sequence (P18177 whole entry, looked up): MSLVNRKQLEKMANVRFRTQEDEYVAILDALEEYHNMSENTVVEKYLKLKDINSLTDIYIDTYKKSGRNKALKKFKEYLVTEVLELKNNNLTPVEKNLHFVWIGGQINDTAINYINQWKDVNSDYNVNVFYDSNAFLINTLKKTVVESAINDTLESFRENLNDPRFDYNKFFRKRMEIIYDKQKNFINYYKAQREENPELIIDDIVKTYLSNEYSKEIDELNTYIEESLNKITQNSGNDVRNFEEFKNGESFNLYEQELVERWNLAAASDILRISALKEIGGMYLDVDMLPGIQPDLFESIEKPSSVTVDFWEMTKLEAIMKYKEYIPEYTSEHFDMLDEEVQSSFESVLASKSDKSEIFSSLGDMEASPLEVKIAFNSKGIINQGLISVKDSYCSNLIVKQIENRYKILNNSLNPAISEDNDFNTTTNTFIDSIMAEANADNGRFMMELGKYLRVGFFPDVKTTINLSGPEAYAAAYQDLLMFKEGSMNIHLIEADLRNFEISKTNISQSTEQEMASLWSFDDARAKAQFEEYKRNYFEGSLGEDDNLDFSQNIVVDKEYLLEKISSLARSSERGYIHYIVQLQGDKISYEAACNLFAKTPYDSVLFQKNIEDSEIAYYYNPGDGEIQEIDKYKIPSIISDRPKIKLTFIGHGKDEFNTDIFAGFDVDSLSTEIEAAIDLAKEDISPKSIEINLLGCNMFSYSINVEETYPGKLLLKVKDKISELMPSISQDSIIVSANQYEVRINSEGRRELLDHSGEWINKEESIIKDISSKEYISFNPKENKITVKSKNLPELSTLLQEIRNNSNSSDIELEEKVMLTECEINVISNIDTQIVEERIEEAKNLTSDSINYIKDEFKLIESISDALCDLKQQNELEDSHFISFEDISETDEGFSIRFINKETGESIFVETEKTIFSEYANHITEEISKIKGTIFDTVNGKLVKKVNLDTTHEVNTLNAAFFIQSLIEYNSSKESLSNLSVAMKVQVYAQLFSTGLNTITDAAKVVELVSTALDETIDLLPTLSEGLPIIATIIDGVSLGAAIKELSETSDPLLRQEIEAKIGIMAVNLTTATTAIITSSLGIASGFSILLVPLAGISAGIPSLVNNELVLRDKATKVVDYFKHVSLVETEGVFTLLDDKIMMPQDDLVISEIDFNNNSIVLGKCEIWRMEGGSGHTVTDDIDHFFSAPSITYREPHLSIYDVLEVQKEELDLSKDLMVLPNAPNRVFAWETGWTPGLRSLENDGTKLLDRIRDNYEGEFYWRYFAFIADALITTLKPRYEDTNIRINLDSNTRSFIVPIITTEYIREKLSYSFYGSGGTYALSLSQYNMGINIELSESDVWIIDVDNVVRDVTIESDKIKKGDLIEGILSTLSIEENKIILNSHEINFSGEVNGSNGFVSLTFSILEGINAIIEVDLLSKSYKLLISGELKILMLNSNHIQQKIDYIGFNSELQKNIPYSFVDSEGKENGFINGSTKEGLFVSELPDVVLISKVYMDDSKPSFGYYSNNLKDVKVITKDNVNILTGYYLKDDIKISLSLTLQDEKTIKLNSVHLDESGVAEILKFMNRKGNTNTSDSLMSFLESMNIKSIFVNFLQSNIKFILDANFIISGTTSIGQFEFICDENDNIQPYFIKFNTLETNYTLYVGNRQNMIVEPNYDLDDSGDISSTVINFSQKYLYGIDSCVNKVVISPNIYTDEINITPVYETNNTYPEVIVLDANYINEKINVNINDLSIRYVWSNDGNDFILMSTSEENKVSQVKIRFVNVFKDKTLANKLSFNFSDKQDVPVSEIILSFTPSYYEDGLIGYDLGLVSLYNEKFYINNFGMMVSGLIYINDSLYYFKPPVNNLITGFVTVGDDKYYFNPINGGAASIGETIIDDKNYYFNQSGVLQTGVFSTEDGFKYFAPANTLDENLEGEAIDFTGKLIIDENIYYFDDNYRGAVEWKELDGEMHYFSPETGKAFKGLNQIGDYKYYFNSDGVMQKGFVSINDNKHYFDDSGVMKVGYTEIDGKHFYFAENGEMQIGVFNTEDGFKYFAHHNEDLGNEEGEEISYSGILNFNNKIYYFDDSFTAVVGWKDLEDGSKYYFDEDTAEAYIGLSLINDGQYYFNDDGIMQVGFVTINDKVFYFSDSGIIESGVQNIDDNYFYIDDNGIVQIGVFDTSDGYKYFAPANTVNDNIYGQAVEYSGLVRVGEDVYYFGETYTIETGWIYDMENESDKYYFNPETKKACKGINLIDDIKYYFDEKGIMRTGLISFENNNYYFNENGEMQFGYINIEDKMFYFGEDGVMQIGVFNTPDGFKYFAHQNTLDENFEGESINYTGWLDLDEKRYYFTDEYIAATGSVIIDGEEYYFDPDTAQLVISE
RN4220 kill: kills Staphylococcus aureus RN4220; S. aureus RN4220 growth, OD600, 16 h; inhibition, % (concentration not given with the values); actives 0.33% (n = 330,000); in the data active = inhibition above about 85%
A number is an active result; . = inactive; / = no result shown.

SMILES	BioA inh	ugtP null kill	Yp Topo-I inh	Mtb hypoxia inh	TcdB GH inh	RN4220 kill
COc1cc(Cn2nnc3ccccc32)ccc1O	.	.	.	.	18	.
O=C(Cc1ccccc1)NC(c1ccccc1)P(=O)(O)CO (centres undefined)	/	.	/	.	/	.
O=C(/C=C/c1cccc(Cl)c1)c1ccc([N+](=O)[O-])o1	.	/	.	/	.	/
COC1C=CO[C@@]2(C)Oc3c(C)c(O)c4c(O)c(c(C=NN5CCN(C6CCCC6)CC5)c(O)c4c3C2=O)NC(=O)C(C)=CC=CC(C)C(O)C(C)C(O)C(C)C(OC(C)=O)C1C (some centres undefined)	/	98	/	/	/	99
Oc1ccc2c3c1OC1c4oc5ccccc5c4C[C@@]4(O)C(C2)N(CC2CC2)CC[C@]314 (some centres undefined)	/	.	/	.	/	.
COc1ccc([N+](=O)[O-])cc1NC(=O)CCN1CCN(CCO)CC1	45	.	.	.	.	.
COc1ccc(C=NNC(=O)C(C)n2nnc3ccccc32)cc1OC (centres undefined)	/	.	/	/	/	.
O=[N+]([O-])c1cc(-c2ccc(C=Nn3cnnc3)o2)cc([N+](=O)[O-])c1	/	.	/	43	/	.
O=C1C=CC(=O)C2C1C1(Cl)C(Cl)=C(Cl)C2(Cl)C1(Cl)Cl (centres undefined)	.	97.3	.	.	.	88.3
CCOC1OC(C(=O)O)=CC(C(C)(C)C)C1CCCO (centres undefined)	/	.	/	.	/	.
Cc1ccc(-c2c(C(=O)N/N=C/c3ccc4c(c3)OCO4)nnn2-c2nonc2N)cc1	.	/	58	/	.	/
Cc1ccccc1C=NNC(=O)c1ccc(-n2cnnn2)cc1	/	.	/	.	/	.
C=CCCC(Cc1ccc(F)cc1)C(=O)OCCNC(=O)C(CC=C)CC(=O)NC(CO)Cc1ccccc1 (centres undefined)	/	.	/	.	/	.
CCNc1nc(NC(C)C)nc(NS(=O)(=O)c2ccc(N)cc2)n1	.	.	.	.	/	.
Cc1ccccc1OCc1nc2ccccc2c(=O)n1N=Cc1ccco1	/	.	/	.	/	.
S=c1[nH]nc(C2CCCCC2)n1N=Cc1cccs1	/	.	/	.	/	.
CC1c2cccc(O)c2C(O)=C2C(=O)[C@]3(O)C(O)=C(C(N)=O)C(=O)C(N(C)C)C3C(O)C21 (some centres undefined)	/	99	/	/	/	100
CCN(CC)c1ccc(C(=C2C=CC(=[N+](CC)CC)C=C2)c2ccccc2)cc1	/	/	.	/	.	/
O=C1C=C(c2ccc(C(=O)O)cc2)CC(c2ccc(Cl)cc2)C1 (centres undefined)	/	.	/	.	/	.
ClCC(CNCc1ccccc1)c1ccccc1 (centres undefined)	.	.	.	.	12.0	.
NC(=O)CSc1nc2c(c(=O)n1-c1ccccc1)C1(CCCCC1)Cc1ccccc1-2	/	89.8	.	.	.	.
Cc1ccc2c(c1)C1C(CO2)C(c2ccccc2)[C@]2(C)C(=O)N(Cc3ccc(Cl)cc3)CC(=O)N12 (some centres undefined)	/	.	/	.	/	.
Cc1cc(C)nc(NN=C/C=C/c2ccccc2)n1	/	.	/	.	/	.
Cc1ccc(C(=O)Nc2ccc(N3CCCCC3)cc2)cc1	.	.	.	.	11	.
Cc1cccc(C=NNC(=O)c2cc(-c3cccnc3)nc3c2c(C)nn3-c2ccccc2)c1	/	.	/	.	/	.
SMILES	BioA inh	ugtP null kill	Yp Topo-I inh	Mtb hypoxia inh	TcdB GH inh	RN4220 kill
COC(=O)c1cc(NC(=O)c2cccc(C(F)(F)F)c2)c(=O)oc1CC=NOCc1cccc(Cl)c1Cl	/	.	/	/	/	.
O=C(NN=Cc1cc([N+](=O)[O-])ccc1O)C1C2CCCCC21 (centres undefined)	/	.	/	.	/	89
CNC(=C[N+](=O)[O-])NCCSCc1csc(CN(C)C)n1	/	.	/	.	/	.
Cc1cc(Cl)c(S(=O)(=O)NN=Cc2ccc3c(c2)OCO3)c(Cl)c1	/	.	/	/	/	.
O=C(NC(=S)Nc1cccnc1Cl)c1ccc(Cl)cc1	.	88	.	.	.	.
Cc1nn(-c2cc(C)c3ccccc3n2)c2c1C1C(C2)C1(C)C (centres undefined)	.	83	.	.	/	.
COc1ccc(SC[C@H](C)CN2CC[C@H](NC(=O)OCc3ccccc3)CCC2=O)cc1	.	/	.	/	10.2	/
CCn1c(=O)c(C(=O)NNC(=O)c2ccc(Cl)cc2Cl)c(O)c2ccccc21	.	.	.	.	.	.
Cc1cc(N2C(=O)C(O)=C(C(=O)c3ccco3)C2c2ccc(Cl)cc2)no1 (centres undefined)	.	.	.	.	.	87.1
CN1C(=O)C(=Cc2ccc(N3CCCCC3)o2)C(=O)N(C)C1=S	/	/	.	/	/	/
C=C(C)[C@@H]1CC=C(CN2CCN(Cc3ccccc3)CC2)CC1	/	.	.	35	.	.
O=C(c1ccc([N+](=O)[O-])o1)N1CCc2ccccc2C1	/	.	.	47	.	.
